Measured values as given in PubChem BioAssay (Tox21).
Records with an inconclusive call do not appear. Unmarked numbers belong to inactive results. Activity calls are given as the source filed them. The call rests on the fitted dose curve; in most records, active means well fitted cell-killing curve with a large enough effect in the repeat runs; inconclusive means weak or mixed curves; inactive means flat fitted curve, though single readings scatter.

Assay: qHTS RealTime-Glo MT Cell Viability Assay in HepG2 cells - 24 hour (AID 1224867); further: nearly all actives have a fitted effect of over 50% in size
Settings: RealTime-Glo luminescence; series mostly up to 76.8 µM
Description: U.S. Tox21 Program National Center for Advancing Translational Sciences [NCATS] NIH Chemical Genomics Center [NCGC] U.S. Environmental Protection Agency [EPA] National Institutes of Environmental Health Sciences [NIEHS] National Toxicology Program [NTP] U.S. Food and Drug Administration [FDA] Tox21 Assay Overview: Measure of cell viability is critical in the cell-base assay. Analysis of cell viability is necessary for the characterization of cell responses to cytotoxic drugs and environmental stress. A RealTime-Glo MT Cell Viability Assay to monitor cell viability in real time of continues cell culture during 40 hours of compound treatment was used to screen Tox21 10K library compounds in HepG2 cells. The RealTime-Glo MT Cell Viability Assay is a nonlytic, homogeneous, bioluminescent method to measure cell viability in real time using a simple, plate-based method. The assay involves adding NanoLuc luciferase and a cell-permeant prosubstrate to cells in culture. Viable cells reduce the proprietary prosubstrate to generate a substrate for NanoLuc luciferase. This substrate diffuses from cells into the surrounding culture medium, where it is rapidly used by the NanoLuc Enzyme to produce a luminescent signal. The signal correlates with the number of viable cells, making the assay well suited for cytotoxicity studies.
Tox21 Assay Protocol Summary: The mixture of HepG2 cell suspension and reagents were dispensed at 600cells/6 ul/well in 1536-well tissue culture treated black solid bottom plates using a Multidrop dispenser. After the assay plates were incubated at a 37 C/5% CO2 incubator for 5 hours, 23 nL of compounds dissolved in DMSO, positive and negative controls was transferred to the assay plate by a pintool work station. The plates were incubated at 37 C for 40 hours. The luminescence intensity were measured at 0h, 8h, 16h, 24h, 32h and 40h time points using ViewLux plate reader during compound treatment.
On the % scale 0 is the no-effect control and ±100 the full control effect.

Row | Structure (SMILES) | outcome | activity change, negative = cytotoxicity
1 | CCN(CC)CCN | inactive | 
2 | CC(=O)O[C@@H]1CC2CCC1(C)C2(C)C (stereo not given in full) | inactive | 
3 | CCCCCc1cccc(=O)o1 | inactive | 
4 | CCCCCCCCCOC(=O)CCCCC(=O)OCCCCCCC | inactive | 
5 | O=Cc1cc2ccccc2o1 | inactive | 
6 | CCC(C)C(=O)OCCc1ccccc1 (stereo not given) | inactive | 
7 | CC(=O)O[C@H]1C[C@@H]2CC[C@@]1(C)C2(C)C | inactive | 
8 | Cc1ccc(C)c([N+](=O)[O-])c1 | inactive | 
9 | OCC(O)CN1CCN(c2ccccc2)CC1 (stereo not given) | inactive | 
10 | C=Cc1ccc(C(C)(C)C)cc1 | inactive | 
11 | CCC(C(=O)OCCN1CCOC(c2ccccc2)C1C)c1ccccc1 (stereo not given) | inactive | 
12 | O=C(O)CONC(=O)c1ccccc1 | inactive | 
13 | N#Cc1ccccc1O | inactive | 
14 | CCOc1ccccc1OCC1CNCCO1 (stereo not given) | inactive | 
15 | C=CCN1C[C@H](C(=O)N(CCCN(C)C)C(=O)NCC)C[C@@H]2c3cccc4[nH]cc(c34)C[C@H]21 | inactive | 
16 | N[C@@H](Cc1ccc(O)cc1)C(=O)O |  | -0.685% [at 6.97 µM]
17 | CN1C[C@@H]2C[C@H]1CN2c1cc2c(cc1F)c(=O)c(C(=O)O)cn2C1CC1 |  | 5.55% [at 15.8 µM]
18 | Cc1c(N)cccc1Cl | inactive | 
19 | CCCCCC/C=C/C(=O)OC | inactive | 
20 | c1ccc(B(c2ccccc2)c2ccccc2)cc1 | inactive | 

Row | Structure (SMILES) | outcome | activity change, negative = cytotoxicity
21 | CCCCCC(C)O (stereo not given) | inactive | 
22 | C=CC(=O)CCCCC | inactive | 
23 | N#CCC(=O)NN | inactive | 
24 | O=C1c2ccccc2C(=O)c2cc(Cl)ccc21 |  | -1.65% [at 6.97 µM]
25 | O=C1NC(c2ccccc2)(c2ccccc2)C(=O)N1COP(=O)(O)O | inactive | 
26 | OC[C@H]1O[C@@H](O[C@@H]2[C@@H](CO)O[C@](O)(CO)[C@H]2O)[C@H](O)[C@@H](O)[C@H]1O | inactive | 
27 | C[C@]12CCC(=O)C=C1CC[C@H]1[C@@H]3CC[C@](O)(C(=O)CO)[C@@]3(C)C[C@H](O)[C@@]12F | inactive | 
28 | CC(=O)OC1CCCCC1C(C)(C)C (stereo not given) | inactive | 
29 | CC(C)CO | inactive | 
30 | C=CCCCC | inactive | 
31 | CCCCCCCCCCCCCBr | inactive | 
32 | CCCc1ccc(O)cc1 | inactive | 
33 | COC(=O)c1ccccc1C(=O)O | inactive | 
34 | CC1c2ccccc2CN1NC(=O)c1ccc(Cl)c(S(N)(=O)=O)c1 (stereo not given) | inactive | 
35 | CCOC(=O)CC1(C)OCC(C)O1 (stereo not given) | inactive | 
36 | O=C(O)c1cc2ccccc2nc1C(=O)O | inactive | 
37 | O=C1OCCO1 | inactive | 
38 | CC1=C(C(=O)O)N2C(=O)[C@@H](NC(=O)[C@H](N)c3ccccc3)[C@H]2SC1 | inactive | 
39 | Fc1ccccc1 | inactive | 
40 | CCC(C)C(C)=O (stereo not given) | inactive | 
